How the values were obtained:
[1] = target: Ribosomal protein S6 kinase alpha-6 (Homo sapiens) (UniProt Q9UK32); conditions: at 1 µM;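 further: each value is a mean inhibition of RSK4 from a GSK PKIS panel screen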
[2] = target: T1, Serine/threonine-protein kinase Sgk1 (Homo sapiens) (UniProt O00141); conditions: at 0.1 µM
T1 sequence (whole entry): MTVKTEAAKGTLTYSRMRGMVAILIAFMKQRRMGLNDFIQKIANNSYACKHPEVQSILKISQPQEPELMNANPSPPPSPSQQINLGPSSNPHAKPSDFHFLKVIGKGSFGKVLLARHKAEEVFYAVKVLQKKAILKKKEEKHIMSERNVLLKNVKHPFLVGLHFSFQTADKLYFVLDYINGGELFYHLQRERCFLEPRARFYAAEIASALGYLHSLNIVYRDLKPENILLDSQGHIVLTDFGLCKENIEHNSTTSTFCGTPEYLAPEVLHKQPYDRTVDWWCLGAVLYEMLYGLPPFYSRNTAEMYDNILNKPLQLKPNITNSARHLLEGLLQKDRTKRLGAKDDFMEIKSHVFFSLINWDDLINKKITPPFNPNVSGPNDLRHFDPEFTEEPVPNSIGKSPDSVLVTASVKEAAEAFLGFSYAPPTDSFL

[3] = target: T1, Serine/threonine-protein kinase Sgk1 (Homo sapiens); conditions: at 1 µM
[4] = target: T2, Serine/threonine-protein kinase Sgk2 (Homo sapiens) (UniProt Q9HBY8); conditions: at 0.1 µM
T2 sequence (whole entry): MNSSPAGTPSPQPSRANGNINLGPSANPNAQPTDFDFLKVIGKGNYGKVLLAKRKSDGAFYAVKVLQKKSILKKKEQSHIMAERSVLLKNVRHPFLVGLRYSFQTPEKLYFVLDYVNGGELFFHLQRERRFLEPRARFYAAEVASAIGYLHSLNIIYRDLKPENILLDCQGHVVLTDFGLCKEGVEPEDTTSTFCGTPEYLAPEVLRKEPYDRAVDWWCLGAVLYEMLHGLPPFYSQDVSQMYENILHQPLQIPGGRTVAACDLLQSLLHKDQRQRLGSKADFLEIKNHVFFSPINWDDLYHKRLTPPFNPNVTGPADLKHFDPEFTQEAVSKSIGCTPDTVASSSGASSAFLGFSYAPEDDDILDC

[5] = target: T2, Serine/threonine-protein kinase Sgk2 (Homo sapiens); conditions: at 1 µM
[6] = target: T3, Serine/threonine-protein kinase Sgk3 (Homo sapiens) (UniProt Q96BR1); conditions: at 0.1 µM
T3 sequence (whole entry): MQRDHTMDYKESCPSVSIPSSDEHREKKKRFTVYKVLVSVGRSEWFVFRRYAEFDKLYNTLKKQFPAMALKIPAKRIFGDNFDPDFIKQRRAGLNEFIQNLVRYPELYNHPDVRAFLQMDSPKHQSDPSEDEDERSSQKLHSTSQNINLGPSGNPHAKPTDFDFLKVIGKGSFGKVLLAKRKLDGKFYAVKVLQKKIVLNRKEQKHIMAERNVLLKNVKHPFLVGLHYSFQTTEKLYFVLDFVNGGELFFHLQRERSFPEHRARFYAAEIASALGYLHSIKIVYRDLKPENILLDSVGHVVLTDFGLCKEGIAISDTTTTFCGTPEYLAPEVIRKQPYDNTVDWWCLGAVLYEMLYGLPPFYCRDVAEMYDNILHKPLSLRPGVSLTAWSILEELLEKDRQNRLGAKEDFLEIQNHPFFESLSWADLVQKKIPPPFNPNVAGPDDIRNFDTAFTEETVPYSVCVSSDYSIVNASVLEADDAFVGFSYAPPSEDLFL

[7] = target: T3, Serine/threonine-protein kinase Sgk3 (Homo sapiens); conditions: at 1 µM
[8] = target: 5'-AMP-activated protein kinase catalytic subunit alpha-1 (Homo sapiens) (UniProt Q13131); conditions: at 0.1 µM
5'-AMP-activated protein kinase catalytic subunit alpha-1 (Homo sapiens), sequence (Q13131 whole entry, looked up): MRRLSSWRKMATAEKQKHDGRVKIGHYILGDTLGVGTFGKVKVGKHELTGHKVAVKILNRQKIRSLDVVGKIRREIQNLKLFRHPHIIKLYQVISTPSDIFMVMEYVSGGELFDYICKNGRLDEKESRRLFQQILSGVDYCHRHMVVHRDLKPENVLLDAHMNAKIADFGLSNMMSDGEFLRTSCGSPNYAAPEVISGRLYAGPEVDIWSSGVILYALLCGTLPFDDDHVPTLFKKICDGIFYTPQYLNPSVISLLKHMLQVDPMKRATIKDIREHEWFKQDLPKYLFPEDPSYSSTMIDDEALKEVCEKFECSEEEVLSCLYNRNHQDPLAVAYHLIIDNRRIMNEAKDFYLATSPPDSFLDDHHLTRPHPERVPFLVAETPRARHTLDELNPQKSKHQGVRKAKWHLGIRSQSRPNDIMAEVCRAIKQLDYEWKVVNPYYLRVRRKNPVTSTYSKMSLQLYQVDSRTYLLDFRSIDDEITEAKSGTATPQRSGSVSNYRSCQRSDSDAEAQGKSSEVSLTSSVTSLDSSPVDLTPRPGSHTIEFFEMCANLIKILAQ

[9] = target: 5'-AMP-activated protein kinase catalytic subunit alpha-1 (Homo sapiens) (UniProt Q13131); conditions: at 1 µM
[10] = target: 5'-AMP-activated protein kinase catalytic subunit alpha-2 (Homo sapiens) (UniProt P54646); conditions: at 0.1 µM
5'-AMP-activated protein kinase catalytic subunit alpha-2 (Homo sapiens), sequence (P54646 whole entry, looked up): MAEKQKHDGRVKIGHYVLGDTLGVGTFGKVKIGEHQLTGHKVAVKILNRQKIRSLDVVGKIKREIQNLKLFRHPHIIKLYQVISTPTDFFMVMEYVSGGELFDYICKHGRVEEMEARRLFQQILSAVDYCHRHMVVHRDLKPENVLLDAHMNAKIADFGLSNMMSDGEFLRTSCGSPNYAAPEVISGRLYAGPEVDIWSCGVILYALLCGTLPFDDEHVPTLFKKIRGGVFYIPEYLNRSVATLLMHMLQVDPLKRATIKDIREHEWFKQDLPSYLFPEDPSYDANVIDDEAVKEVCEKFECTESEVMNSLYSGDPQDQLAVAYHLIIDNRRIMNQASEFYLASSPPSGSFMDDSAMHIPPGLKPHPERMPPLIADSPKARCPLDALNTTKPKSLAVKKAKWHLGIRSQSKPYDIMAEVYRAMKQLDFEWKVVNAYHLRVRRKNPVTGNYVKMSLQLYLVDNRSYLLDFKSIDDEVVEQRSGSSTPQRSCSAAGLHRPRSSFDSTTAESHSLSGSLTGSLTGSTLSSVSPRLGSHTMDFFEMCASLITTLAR

[11] = target: 5'-AMP-activated protein kinase catalytic subunit alpha-2 (Homo sapiens) (UniProt P54646); conditions: at 1 µM
[12] = target: T4, NUAK family SNF1-like kinase 1 (Homo sapiens) (UniProt O60285); conditions: at 0.1 µM
T4 sequence (whole entry): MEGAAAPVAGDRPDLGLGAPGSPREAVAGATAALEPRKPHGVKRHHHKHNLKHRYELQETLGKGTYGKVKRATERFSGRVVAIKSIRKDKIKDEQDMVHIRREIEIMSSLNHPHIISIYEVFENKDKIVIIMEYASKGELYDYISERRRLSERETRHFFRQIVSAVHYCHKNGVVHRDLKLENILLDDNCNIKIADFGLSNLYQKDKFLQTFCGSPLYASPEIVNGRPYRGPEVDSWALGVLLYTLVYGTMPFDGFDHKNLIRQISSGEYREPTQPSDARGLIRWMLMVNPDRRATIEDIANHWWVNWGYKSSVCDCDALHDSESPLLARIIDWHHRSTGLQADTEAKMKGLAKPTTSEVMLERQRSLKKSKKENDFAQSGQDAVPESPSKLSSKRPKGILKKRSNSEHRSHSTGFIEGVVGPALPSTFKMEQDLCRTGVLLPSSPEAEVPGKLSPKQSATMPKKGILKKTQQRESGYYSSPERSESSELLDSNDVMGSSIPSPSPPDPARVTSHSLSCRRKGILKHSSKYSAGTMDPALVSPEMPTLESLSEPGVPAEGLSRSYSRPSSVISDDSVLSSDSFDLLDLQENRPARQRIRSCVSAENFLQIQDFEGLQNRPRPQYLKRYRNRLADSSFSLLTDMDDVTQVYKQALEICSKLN

[13] = target: T4, NUAK family SNF1-like kinase 1 (Homo sapiens); conditions: at 1 µM
[14] = target: T5, Serine/threonine-protein kinase BRSK1 (Homo sapiens) (UniProt Q8TDC3); conditions: at 0.1 µM
T5 sequence (whole entry): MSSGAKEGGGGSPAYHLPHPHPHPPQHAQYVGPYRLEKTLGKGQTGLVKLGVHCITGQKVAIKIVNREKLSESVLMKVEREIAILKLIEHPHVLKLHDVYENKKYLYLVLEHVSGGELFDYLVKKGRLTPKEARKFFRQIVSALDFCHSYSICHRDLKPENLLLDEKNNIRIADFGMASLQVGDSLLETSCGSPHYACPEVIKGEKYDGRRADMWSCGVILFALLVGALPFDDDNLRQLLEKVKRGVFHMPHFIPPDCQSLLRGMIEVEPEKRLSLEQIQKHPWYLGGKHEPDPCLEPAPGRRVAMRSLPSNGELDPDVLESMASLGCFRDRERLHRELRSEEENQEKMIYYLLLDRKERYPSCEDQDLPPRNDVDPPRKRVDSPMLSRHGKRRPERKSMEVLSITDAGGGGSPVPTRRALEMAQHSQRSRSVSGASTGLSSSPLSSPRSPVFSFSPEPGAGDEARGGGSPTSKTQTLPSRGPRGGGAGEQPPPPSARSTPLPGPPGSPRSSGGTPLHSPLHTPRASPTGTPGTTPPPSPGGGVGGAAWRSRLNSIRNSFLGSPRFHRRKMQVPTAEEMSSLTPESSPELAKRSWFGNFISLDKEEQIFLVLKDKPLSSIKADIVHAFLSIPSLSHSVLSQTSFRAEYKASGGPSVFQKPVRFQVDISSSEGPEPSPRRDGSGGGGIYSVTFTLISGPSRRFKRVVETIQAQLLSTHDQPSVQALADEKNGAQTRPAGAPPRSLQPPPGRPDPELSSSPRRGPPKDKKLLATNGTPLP

[15] = target: T5, Serine/threonine-protein kinase BRSK1 (Homo sapiens); conditions: at 1 µM
[16] = target: T6, Serine/threonine-protein kinase BRSK2 (Homo sapiens) (UniProt Q8IWQ3); conditions: at 0.1 µM
T6 sequence (whole entry): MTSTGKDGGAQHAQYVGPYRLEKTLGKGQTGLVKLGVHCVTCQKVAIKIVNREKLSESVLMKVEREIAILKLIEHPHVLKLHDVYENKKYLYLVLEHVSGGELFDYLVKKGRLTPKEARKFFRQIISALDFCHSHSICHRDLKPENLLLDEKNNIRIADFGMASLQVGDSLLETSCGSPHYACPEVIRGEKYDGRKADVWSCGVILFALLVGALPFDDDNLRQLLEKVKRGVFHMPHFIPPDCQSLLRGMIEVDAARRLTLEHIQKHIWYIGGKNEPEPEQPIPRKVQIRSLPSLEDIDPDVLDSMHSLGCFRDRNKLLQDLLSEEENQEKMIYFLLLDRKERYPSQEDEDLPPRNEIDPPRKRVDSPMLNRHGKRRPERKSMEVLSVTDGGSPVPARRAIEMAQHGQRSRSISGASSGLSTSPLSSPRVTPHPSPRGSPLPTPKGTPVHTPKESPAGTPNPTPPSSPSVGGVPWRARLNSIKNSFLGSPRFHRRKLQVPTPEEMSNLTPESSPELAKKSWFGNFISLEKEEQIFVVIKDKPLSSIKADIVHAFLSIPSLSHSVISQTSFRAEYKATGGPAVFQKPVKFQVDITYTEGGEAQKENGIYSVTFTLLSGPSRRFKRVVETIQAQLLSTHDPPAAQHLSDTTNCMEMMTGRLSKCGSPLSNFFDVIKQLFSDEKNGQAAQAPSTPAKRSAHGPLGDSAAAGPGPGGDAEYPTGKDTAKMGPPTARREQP

[17] = target: T6, Serine/threonine-protein kinase BRSK2 (Homo sapiens); conditions: at 1 µM
[18] = target: Calcium/calmodulin-dependent protein kinase type 1D (Homo sapiens) (UniProt Q8IU85); conditions: at 0.1 µM
Calcium/calmodulin-dependent protein kinase type 1D (Homo sapiens), sequence (Q8IU85 whole entry, looked up): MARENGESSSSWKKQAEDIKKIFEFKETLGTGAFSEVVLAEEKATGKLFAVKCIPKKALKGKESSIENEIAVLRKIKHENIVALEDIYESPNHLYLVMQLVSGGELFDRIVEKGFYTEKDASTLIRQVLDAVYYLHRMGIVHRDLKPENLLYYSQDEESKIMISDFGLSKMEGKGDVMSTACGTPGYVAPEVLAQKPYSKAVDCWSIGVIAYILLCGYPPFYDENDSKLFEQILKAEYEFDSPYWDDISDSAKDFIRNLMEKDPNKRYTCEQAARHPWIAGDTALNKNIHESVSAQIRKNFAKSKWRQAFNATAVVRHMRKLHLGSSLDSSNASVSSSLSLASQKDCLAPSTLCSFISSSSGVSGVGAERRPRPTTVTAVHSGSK

[19] = target: Calcium/calmodulin-dependent protein kinase type 1D (Homo sapiens) (UniProt Q8IU85); conditions: at 1 µM
[20] = target: Calcium/calmodulin-dependent protein kinase type II subunit alpha (Homo sapiens) (UniProt Q9UQM7); conditions: at 0.1 µM;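 further: reported values are averages (mean inhibition of CAMK2A)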
Calcium/calmodulin-dependent protein kinase type II subunit alpha (Homo sapiens), sequence (Q9UQM7 whole entry): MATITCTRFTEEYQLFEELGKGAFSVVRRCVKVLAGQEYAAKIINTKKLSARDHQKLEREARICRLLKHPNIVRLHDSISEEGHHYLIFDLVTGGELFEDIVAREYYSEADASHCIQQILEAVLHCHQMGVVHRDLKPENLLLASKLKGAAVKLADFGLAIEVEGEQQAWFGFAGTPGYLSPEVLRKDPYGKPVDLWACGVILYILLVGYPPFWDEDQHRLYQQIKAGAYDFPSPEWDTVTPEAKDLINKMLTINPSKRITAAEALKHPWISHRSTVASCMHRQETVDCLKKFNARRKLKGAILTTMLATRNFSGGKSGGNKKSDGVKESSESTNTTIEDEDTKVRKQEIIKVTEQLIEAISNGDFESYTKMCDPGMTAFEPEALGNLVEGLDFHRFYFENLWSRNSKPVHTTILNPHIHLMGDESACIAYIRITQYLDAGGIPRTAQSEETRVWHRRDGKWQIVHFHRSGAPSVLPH

Ribosomal protein S6 kinase alpha-6 (Homo sapiens), sequence (Q9UK32 whole entry): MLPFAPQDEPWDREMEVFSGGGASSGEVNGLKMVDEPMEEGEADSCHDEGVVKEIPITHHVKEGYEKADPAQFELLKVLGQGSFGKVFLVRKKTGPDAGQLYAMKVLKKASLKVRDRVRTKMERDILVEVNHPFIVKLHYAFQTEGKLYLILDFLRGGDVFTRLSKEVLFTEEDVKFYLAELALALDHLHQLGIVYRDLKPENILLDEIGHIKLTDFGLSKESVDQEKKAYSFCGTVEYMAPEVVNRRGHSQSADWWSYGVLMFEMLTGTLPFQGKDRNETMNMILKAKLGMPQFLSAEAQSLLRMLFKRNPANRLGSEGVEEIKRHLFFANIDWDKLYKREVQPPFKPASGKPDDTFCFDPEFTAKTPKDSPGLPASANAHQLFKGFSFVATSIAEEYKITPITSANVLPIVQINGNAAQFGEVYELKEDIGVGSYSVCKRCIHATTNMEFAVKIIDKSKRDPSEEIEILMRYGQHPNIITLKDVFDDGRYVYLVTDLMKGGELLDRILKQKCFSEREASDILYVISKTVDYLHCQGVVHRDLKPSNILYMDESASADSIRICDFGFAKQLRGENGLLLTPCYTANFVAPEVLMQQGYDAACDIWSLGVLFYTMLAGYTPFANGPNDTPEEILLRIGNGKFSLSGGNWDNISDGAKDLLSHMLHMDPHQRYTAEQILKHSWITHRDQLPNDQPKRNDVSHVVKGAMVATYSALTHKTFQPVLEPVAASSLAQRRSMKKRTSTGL

Compound	inhibition [1] [%]	inhibition [2] [%]	inhibition [3] [%]	inhibition [4] [%]	inhibition [5] [%]	inhibition [6] [%]	inhibition [7] [%]	inhibition [8] [%]	inhibition [9] [%]	inhibition [10] [%]	inhibition [11] [%]	inhibition [12] [%]	inhibition [13] [%]	inhibition [14] [%]	inhibition [15] [%]	inhibition [16] [%]	inhibition [17] [%]	inhibition [18] [%]	inhibition [19] [%]	inhibition [20] [%]
CN(C)CCOc1ccc(-c2cc(-c3ccc4c(c3)CCC4=NO)c(-c3ccncc3)o2)cc1	-1.99	1.28	0.73	-2.26	2.64	1.69	-4.66	-1.39	-0.8	0.73	0.01	0.84	-0.24	-0.05	-0.95	-0.42	1.46	-0.88	1.79	-1.08
O=C(Nc1n[nH]c2cc(-c3cc(F)ccc3F)ccc12)C1CC1	2.43	2.46	1.25	0.34	0.08	2.01	0.16	2.72	2.32	3.84	9.82	-2.28	-2.43	2.17	15.3	3.03	14.1	-0.34	1.27	1.96
O=C(Nc1n[nH]c2nc(-c3ccco3)ccc12)C1CC1	0.71	2.03	0.33	0.71	0.28	-0.55	1.28	-0.2	1.85	1.32	3.94	0.19	2.78	0.98	3.49	0.55	4.63	0.8	2.1	1.71
